# Reference: PubChem BioAssay (NCATS)
# Records with an inconclusive call do not appear. Entries that show only a call come without a potency. The source made the active and inactive calls. Calls come from the whole dose curve; as a rule, active = well fitted inhibition curve with a large enough effect; inconclusive = small, poorly fitted or top-dose-only effect; inactive = flat fitted curve, though single readings scatter.
# Columns and labels:
# [1] = Confirmatory screen GU Rhodamine qHTS for Zika virus inhibitors qHTS (AID 1347157); settings: purified enzyme assay, Rhodamine110 substrate fluorescence, 15 min
# Procedure, shortened: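 Noncovalent NS2B hydrophilic domain/NS3 protease complex (25 nM final) in 10 mM Tris-HCl pH 8.0, 0.01% Tween 20, preincubated 15 min with compounds (up to 114 microM), then 1.5 microM Rhodamine110 substrate. Fluorescence change over 15 min fitted to 4-parameter Hill.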
# [2] = tested on: Zika virus NS2B-NS3 protease; test: Primary screen GU AMC qHTS for Zika virus inhibitors (AID 1347154); settings: Zika NS2B-NS3 unlinked protease, AMC fluorogenic substrate; series mostly up to 54.1 µM
# Procedure, shortened: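 Unlinked Zika NS2B hydrophilic domain–NS3 protease complex at 25 nM in 10 mM Tris-HCl pH 8.0, 0.01% Tween 20, with an AMC peptide substrate. Fluorescence change (340/450 nm) over 15 min at room temperature, normalized to controls, fitted to 4-parameter Hill.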
# Note: nearly all actives have a fitted effect of over 70% in size.
# Potency is the fitted concentration of half-maximal effect.
compound,measurement,setting,value
Oc1c(Cl)cc(Cl)cc1Sc1cc(Cl)cc(Cl)c1O,Potency,[1],22.4 µM (active)
Oc1c(I)cc(Cl)c2cccnc12,Potency,[2],inactive
CN(C)CC/C=C1\c2ccccc2Sc2ccc(Cl)cc21,Potency,[2],inactive
COc1cccc2c1C(=O)c1c(O)c3c(c(O)c1C2=O)C[C@@](O)(C(C)=O)C[C@@H]3O[C@H]1C[C@H](N)[C@H](O)[C@H](C)O1,Potency,[2],inactive
O=C(O)CCCCC(=O)O,Potency,[2],inactive
NCCCC[C@H](N[C@@H](CCc1ccccc1)C(=O)O)C(=O)N1CCC[C@H]1C(=O)O,Potency,[2],inactive
CCOC(=O)/C=C(C)/C=C/C=C(C)/C=C/c1c(C)cc(OC)c(C)c1C,Potency,[2],inactive
C[C@H]1[C@H](NC(=O)/C(=N/OC(C)(C)C(=O)O)c2csc(N)n2)C(=O)N1S(=O)(=O)O (stereo in doubt),Potency,[2],inactive
O=C1OC(c2ccc(O)cc2)(c2ccc(O)cc2)c2ccccc21,Potency,[2],inactive
Cc1c(N(C)CS(=O)(=O)O)c(=O)n(-c2ccccc2)n1C,Potency,[2],inactive
Cc1cc(N)c2cc(NC(=O)Nc3ccc4nc(C)cc(N)c4c3)ccc2n1,Potency,[2],14.1 µM (active)
CC(C)=CCC1C(=O)N(c2ccccc2)N(c2ccccc2)C1=O,Potency,[2],inactive
CCCCOc1ccc(C(=O)CCN2CCCCC2)cc1,Potency,[2],inactive
C=CCc1ccc(O)c(OC)c1,Potency,[2],inactive
Cc1onc(-c2c(Cl)cccc2Cl)c1C(=O)N[C@@H]1C(=O)N2[C@@H]1SC(C)(C)[C@@H]2C(=O)O,Potency,[2],inactive
N[C@H](Cc1c[nH]c2ccccc12)C(=O)O,Potency,[2],inactive
CC1(C)O[C@@H]2C[C@H]3[C@@H]4C[C@H](F)C5=CC(=O)C=C[C@]5(C)[C@H]4[C@@H](O)C[C@]3(C)[C@]2(C(=O)CO)O1,Potency,[2],inactive
CCCCCCCCCCCCCCCCCC(=O)OCC(O)CO (stereo not given),Potency,[2],inactive
CCCCc1nc(Cl)c(CO)n1Cc1ccc(-c2ccccc2-c2nn[nH]n2)cc1,Potency,[2],inactive
COc1cc(N)c(Cl)cc1C(=O)NC1CCN(CCCOc2ccc(F)cc2)CC1OC (stereo not given),Potency,[2],inactive
NC[C@H]1O[C@H](O[C@H]2[C@H](O)[C@@H](O[C@H]3O[C@H](CO)[C@@H](O)[C@H](N)[C@H]3O)[C@H](N)C[C@@H]2N)[C@H](N)[C@@H](O)[C@@H]1O,Potency,[2],inactive
OCc1ccccc1O,Potency,[2],inactive
Nc1ccc(/C=C/c2ccc(N)cc2S(=O)(=O)O)c(S(=O)(=O)O)c1,"activity change, negative = inhibition",[2],-4.58% [at 0.59 µM] (inactive)
CCCCCCc1ccc(O)cc1O,Potency,[2],inactive
C[C@]12CC[C@H]3[C@@H](CCC4=CC(=O)CC[C@@]43C)[C@@H]1CC[C@@H]2C(=O)CO,Potency,[2],inactive
CC1=C(C(=O)O)N2C(=O)[C@@H](NC(=O)[C@H](N)c3ccc(O)cc3)[C@H]2SC1,Potency,[2],inactive
NC(CS)C(=O)O (stereo not given),Potency,[2],inactive
OC[C@@H](O)[C@@H](O[C@@H]1O[C@H](CO)[C@H](O)[C@H](O)[C@H]1O)[C@H](O)[C@@H](O)CO,Potency,[2],inactive
CCOC(=O)[C@H](CCc1ccccc1)N[C@@H](C)C(=O)N1Cc2ccccc2C[C@H]1C(=O)O,Potency,[2],inactive
COc1cc2c(cc1OC)C(=O)C(CC1CCN(Cc3ccccc3)CC1)C2 (stereo not given),Potency,[2],inactive
CC(O)C(=O)O (stereo not given),Potency,[2],inactive
CCOC(=O)n1ccn(C)c1=S,Potency,[2],inactive
Cc1ncc(CSSCc2cnc(C)c(O)c2CO)c(CO)c1O,Potency,[2],inactive
COc1cc2c(cc1OC)[C@@H]1CC(=O)[C@@H](CC(C)C)CN1CC2,Potency,[2],inactive
CCN(CCCc1ccccc1)CCCc1ccccc1,Potency,[2],inactive
C=C(CC)C(=O)c1ccc(OCC(=O)O)c(Cl)c1Cl,Potency,[2],inactive
NC(=O)c1cc[n+](CC2=C(C(=O)[O-])N3C(=O)[C@@H](NC(=O)Cc4cccs4)[C@H]3SC2)cc1,Potency,[2],inactive
O=C(Nc1ccc(Cl)c(Cl)c1)C1CC1,Potency,[2],inactive
CN1CCC[C@@H]1c1cccnc1,Potency,[2],inactive
CC1(C)O[C@@H]2[C@@H](CO[C@@]3(COS(N)(=O)=O)OC(C)(C)O[C@@H]23)O1,Potency,[2],inactive
C/C=C/c1ccc(OC)cc1,Potency,[2],inactive
COc1cc2c(cc1OC)C(C(C(=O)N(CCc1ccc(OC)c(OC)c1OC)CCc1ccc(OC)c(OC)c1OC)c1ccccc1)=NCC2 (stereo not given),Potency,[2],inactive
N[C@@H](CCC(=O)N[C@@H](CS)C(=O)NCC(=O)O)C(=O)O,Potency,[2],inactive
CC(=O)OCC(=O)NCCCOc1cccc(CN2CCCCC2)c1,Potency,[2],inactive
CNCC[C@@H](Oc1ccccc1C)c1ccccc1,Potency,[2],inactive
CCCN1CCCC[C@H]1C(=O)Nc1c(C)cccc1C,Potency,[2],inactive
O=c1c(-c2ccccc2)c1-c1ccccc1,Potency,[2],inactive
CCCC(=O)Nc1ccc(OCC(O)CNC(C)C)c(C(C)=O)c1 (stereo not given),Potency,[2],inactive
O=C(O)CNC(=O)c1ccccc1,Potency,[2],inactive
CCN1CCC[C@H]1CNC(=O)c1c(OC)ccc(Br)c1OC,Potency,[2],inactive
C[C@]12CC[C@@H]3c4ccc(O)cc4CC[C@H]3[C@@H]1C[C@@H](O)[C@@H]2O,Potency,[2],inactive
Cc1ccnc(NS(=O)(=O)c2ccc(N)cc2)n1,Potency,[2],inactive
CN(C)CC/C=C1/c2ccccc2COc2ccc(CC(=O)O)cc21,Potency,[2],inactive
CN(C)CCOc1ccccc1Cc1ccccc1,Potency,[2],inactive
C=C1C(=C/C=C2\CCC[C@]3(C)[C@@H]([C@H](C)/C=C/[C@@H](O)C4CC4)CC[C@@H]23)C[C@@H](O)C[C@@H]1O,Potency,[2],inactive
COc1ccc(CCN2CCC(Nc3nc4ccccc4n3Cc3ccc(F)cc3)CC2)cc1,Potency,[2],inactive
CC(=O)CC(c1ccc([N+](=O)[O-])cc1)c1c(O)c2ccccc2oc1=O (stereo not given),Potency,[2],inactive
CCCCOc1cc(C(=O)NCCN(CC)CC)c2ccccc2n1,Potency,[2],inactive
Cc1cccc(C)c1NC(=O)CN1CCN(CCCC(c2ccc(F)cc2)c2ccc(F)cc2)CC1,Potency,[2],inactive
O=C1[C@H]2CCCC[C@H]2C(=O)N1CCCCN1CCN(c2nsc3ccccc23)CC1,Potency,[2],inactive
Cc1c(F)c(N2CCNC(C)C2)cc2c1c(=O)c(C(=O)O)cn2C1CC1 (stereo not given),Potency,[2],inactive
CCCCN1CCCC1C(=O)Nc1c(C)cc(C)cc1C (stereo not given),Potency,[2],inactive
CC1(C)OC[C@@H](COC(=O)CCc2ccc(OC[C@@H](O)CNCCNC(=O)N3CCOCC3)cc2)O1,Potency,[2],inactive
CCCCCCCCCCCCCCCC[N+](C)(C)CC,Potency,[2],inactive
O=C(CCN1CCC(c2ccccc2)C1)c1ccc2c(c1)OCCO2 (stereo not given),Potency,[2],inactive
COc1cc(OC)cc(OC)c1,Potency,[2],inactive
CCCOC(C(=O)OC1CCN(C)CC1)(c1ccccc1)c1ccccc1,Potency,[2],inactive
O=C1OCCN1/N=C/c1ccc([N+](=O)[O-])o1,Potency,[2],inactive
C#C[C@]1(O)CC[C@H]2[C@@H]3CCC4=CC(=O)CC[C@@H]4[C@H]3CC[C@@]21C,Potency,[2],inactive
CC(=O)Oc1ccc(C(=C2CCCCC2)c2ccc(OC(C)=O)cc2)cc1,Potency,[2],inactive
